Among the data in PubChem BioAssay (NCATS) are Potency values, retold here.

Common to all, as to assay: qHTS profiling for inhibitors of Plasmodium falciparum proliferation (AID 504749); further: nearly all actives have a fitted effect of over 60% in size
Holding throughout (details): P. falciparum in erythrocytes, SYBR Green DNA, 72 h; series mostly up to 28.7 µM

Test [1] has as its system CP329. The method in brief: (§1)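 P. falciparum-infected erythrocytes (0.3% parasitemia, 2.5% hematocrit) incubated with compound 72 h at 37 C, 5% CO2. Parasite DNA detected by SYBR Green after lysis, overnight at room temperature; normalised to 0.29 uM artemisinin and DMSO.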
In test [2] the test system is CP335. In a few lines: as §1
In test [3] the test system is DFO2036. In a few lines: as §1
Test [4] has as its system DIV14. The method in brief:
as §1

In test [5] the test system is DIV17. The method in brief: as §1
Test [6] relates to DIV30. The method in brief:
as §1

In test [7] the test system is Dd2. The method in brief:
as §1

For test [8], the system named is ECU. In a few lines: as §1
For test [9], the system named is FAB9. In a few lines: as §1
Test [10] relates to GB4. The method in brief: as §1

Records with an inconclusive call do not appear. Calls of active or inactive are those of the source. The call rests on the fitted dose curve; in most records, active means well fitted inhibition curve with a large enough effect; inconclusive means small, poorly fitted or top-dose-only effect; inactive means flat fitted curve, though single readings scatter.
Potency means the concentration at half of the fitted maximal effect.

As to `CCN(CC)Cc1cc(Nc2ccnc3cc(Cl)ccc23)ccc1O`, the Potency is 90.7 nM (active) in test [1]; 40.5 nM (active) in test [2]; 56.2 nM (active) in [3]; 80.9 nM (active) in test [4]; 114 nM (active) in test [5]; 181 nM (active) in test [6]. For the same compound, the Potency in [7] was 56.2 nM (active); in [8], 31.6 nM (active); in test [9], 39.8 nM (active); in test [10], 40.5 nM (active).

Turning to `CC(C)=O`, the Potency result in [1], in [2], in test [3], in [4], in [5] and in test [6] was “inactive” throughout. Moreover, the Potency result in test [7], in test [8], in test [9] and in test [10] was “inactive” in each case.

As to `CCCCC(C)(O)C/C=C/[C@H]1[C@H](O)CC(=O)[C@@H]1CCCCCCC(=O)OC` (stereo partly drawn), the Potency result in test [1], in test [2], in test [3], in test [4], in [5] and in test [6] was “inactive” in each case. For the same compound, the Potency result in test [7], in [8], in test [9] and in test [10] was “inactive” in each case.

As to `CCCCCCCCCCCC[n+]1ccc2ccccc2c1`, the Potency in [1] is 601 nM (active); in test [2] it was 953 nM (active); in test [3], 562 nM (active); in test [4] it was 757 nM (active); in test [5] it was 953 nM (active); in test [6], 1350 nM (active). Also, the Potency in test [7] is 562 nM (active); in test [8] it was 1260 nM (active); in [9], 1580 nM (active); in [10], 338 nM (active).

`CC[N+](C)(C)Cc1ccccc1Br`: the Potency entry in test [1], in test [2], in test [3], in test [4], in test [5] and in test [6] was “inactive” each time. For the same compound, the Potency result in test [7], in [8], in [9] and in test [10] was “inactive” each time.

Consider `CC(=O)Oc1c(C)cc(OCC(O)CNC(C)C)c(C)c1C` (stereo not drawn), for which the Potency result in test [1], in test [2], in test [3], in test [4], in test [5] and in test [6] was “inactive” throughout. Moreover, the Potency entry in test [7], in test [8] and in test [9] was “inactive” throughout.

`O=C(O)CCC(=O)C(=O)O`: the Potency entry in [1], in test [2], in [3], in test [4], in test [5] and in [6] was “inactive” in each case. The Potency result in test [7], in [8], in [9] and in [10] was “inactive” in each case.

As to `Cc1c(C)c2c(c(C)c1O)CC[C@@](C)(CCC[C@H](C)CCC[C@H](C)CCCC(C)C)O2`, the Potency entry in [1], in [2], in test [3], in test [4], in [5] and in test [6] was “inactive” throughout. The Potency result in test [7], in test [8], in [9] and in test [10] was “inactive” in each case.

Regarding `CCCCC/C=C\C/C=C\CCCCCCCC(=O)O`, the Potency result in test [1], in test [2], in test [3], in test [4], in test [5] and in [6] was “inactive” in each case. Also, the Potency entry in test [7], in [8], in test [9] and in test [10] was “inactive” in each case.

Regarding `Nc1c(N=Nc2ccc(-c3ccc(N=Nc4cc(S(=O)(=O)O)c5ccccc5c4N)cc3)cc2)cc(S(=O)(=O)O)c2ccccc12`, the Potency entry in test [1], in [2], in test [3], in test [4], in test [5] and in [6] was “inactive” each time. In addition, the Potency result in test [7], in test [8], in test [9] and in test [10] was “inactive” throughout.

In the case of `O=C1C(=O)c2ncccc2-c2cccnc21`, the Potency is 1200 nM (active) in test [1]; 536 nM (active) in test [2]; 1000 nM (active) in [3]; 953 nM (active) in test [4]; 953 nM (active) in test [5]; 1510 nM (active) in test [6]. Further, the Potency is 1120 nM (active) in test [7], 2000 nM (active) in test [8], 7940 nM (active) in test [9] and 849 nM (active) in test [10].

As for `CCCCCCCCCCCCCC[n+]1ccc(C)cc1`, the Potency in test [1] is 4260 nM (active); in test [2] it was 4260 nM (active); in test [3], 4470 nM (active); in test [4] it was 1690 nM (active); in [5], 1900 nM (active); in test [6], 4780 nM (active). Moreover, the Potency in test [7] was 2820 nM (active); in test [8] it was 3160 nM (active); in test [9], 12600 nM (active); in [10], 1200 nM (active).

On to `O=C(O)CN(CCN(CC(=O)O)CC(=O)O)CC(=O)O`, for which the Potency result in [1], in test [2], in [3], in test [4], in [5] and in [6] was “inactive” throughout. Also, the Potency entry in test [7], in test [8], in test [9] and in test [10] was “inactive” throughout.

On to `COc1ccc2c3c1O[C@H]1C[C@@H](O)C=C[C@@]31CCN(C)C2`, for which the Potency result in test [1], in [2], in test [3], in [4], in test [5] and in [6] was “inactive” in each case. Further, the Potency entry in test [7], in test [8], in [9] and in test [10] was “inactive” each time.

Consider `COC(=O)[C@H]1[C@H]2C[C@@H]3c4[nH]c5ccccc5c4CCN3C[C@H]2C[C@@H](OC(=O)c2cc(OC)c(OC)c(OC)c2)[C@@H]1OC`, for which the Potency in test [1] was 151 nM (active); in test [2], 151 nM (active); in test [3], 355 nM (active); in test [4], 190 nM (active); in test [5], 239 nM (active); in test [6], 135 nM (active). In addition, the Potency was 89.1 nM (active) in test [7], 316 nM (active) in [8], 1260 nM (active) in test [9] and 135 nM (active) in [10].

In the case of `NC(=O)c1ncn(C2OC(CO)C(O)C2O)n1` (stereo not drawn), the Potency entry in test [1], in test [2], in test [3], in test [4], in [5] and in test [6] was “inactive” each time. Besides, the Potency entry in test [7], in test [8] and in test [9] was “inactive” in each case.

With `C[C@@H]1CCC2[C@@H](C)[C@@H](O)O[C@@H]3O[C@@]4(C)CC[C@@H]1[C@@]23OO4` (stereo partly drawn), the Potency is 6 nM (active) in [1]; 2.7 nM (active) in test [2]; 1.6 nM (active) in [3]; 3 nM (active) in [4]; 2.7 nM (active) in test [5]; 2.4 nM (active) in [6]. For the same compound, the Potency was 1 nM (active) in [7], 0.9 nM (active) in test [8], 0.9 nM (active) in [9] and 1.9 nM (active) in [10].
